Structures are written as SMILES. “And” between values parts separate entries of the source, which are not always exact repeats. Equal entries are not always repeated. Records with an inconclusive call do not appear. The source made the active and inactive calls. Unless noted, the call rests on the fitted dose curve; in most records, active means well fitted curve in the direction sought with a large enough effect in the repeat runs; inconclusive means weak or mixed curves; inactive means no such curve, though single readings can be large; an effect the other way counts as inactive or inconclusive.

Assay [1] concerns the target Acetylcholinesterase (Homo sapiens) (UniProt P22303). The assay is described as follows: Acetylcholinesterase (AChE) small molecule antagonists: enzyme-based qHTS assay (AID 1347397; calls by dose curve; further: nearly all actives have a fitted effect of over 55% in size). The note with it: Potency: AChE enzyme activity inhibition; outcome: AChE enzyme activity inhibition. The procedure, abridged:
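In this quantitative HTS, compounds from the Tox21 10K collection were preincubated 30 min at ambient temperature with recombinant human AChE dispensed at 50 mU/mL. Hydrolysis of acetylthiocholine was then followed for 10 min by DTNB colour development.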

The target is the same in assay [2]. The assay is described as follows: Acetylcholinesterase (AChE) small molecule antagonists: fluorescence cell-based qHTS assay (AID 1347398; calls by dose curve; further: nearly all actives have a fitted effect of over 50% in size). Particulars: Potency: AChE activity; outcome: AChE activity. The procedure, abridged:
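Cells (SH-SY5Y) attached overnight, were dosed with compound or DMSO vehicle for 30 min at 37 C, and then incubated 40 min at room temperature with acetylthiocholine and Thiolite Green; green fluorescence indexed AChE activity.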

The target is the same in assay [3]. The assay is described as follows: Acetylcholinesterase (AChE) small molecule antagonists: enzyme-based qHTS assay with human liver microsomes (AID 1347399; calls by dose curve; further: nearly all actives have a fitted effect of over 60% in size). Particulars: Potency: qHTS inhibition; outcome: qHTS inhibition. The procedure, abridged: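 Recombinant human AChE (50 mU/mL in the enzyme mix) and human liver microsomes (0.25 mg/mL final) were preincubated with compound and NADPH (0.25 mg/mL final) for 30 min at 37 C. Acetylthiocholine/DTNB was then added; thiocholine was read colorimetrically after 10 min at room temperature.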

For assay [4], the target named is Cytochrome P450 2C19 (Homo sapiens) (UniProt P33261). Put plainly: Cytochrome P450 Family 2 Subfamily C Member 19 (CYP2C19) small molecule antagonists: luciferase reporter qHTS assay (AID 1671197). Further: nearly all actives have a fitted effect of over 65% in size. Further: potency means the concentration at half of the fitted maximal effect. The procedure, abridged: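 Relative luminescence units recorded 20 min after the detection reagent stopped a 1 h, 37C CYP2C19 reaction on proluciferin substrate, which was started by NADPH regeneration following 10 min room-temperature compound preincubation; ketoconazole positive control.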

In assay [5] the target is Cytochrome P450 2C9 (Homo sapiens) (UniProt P11712). The assay is described as follows: Cytochrome P450 Family 2 Subfamily C Member 9 (CYP2C9) small molecule antagonists: luciferase reporter qHTS assay (AID 1671198). Further: nearly all actives have a fitted effect of over 50% in size. Further: potency means the concentration at half of the fitted maximal effect. Summed up: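 P450-Glo proluciferin substrate with CYP2C9 enzyme; 10 min RT preincubation, then NADPH regeneration 1 h at 37C; luciferin detection reagent 20 min RT, luminescence in relative luminescence units.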

In assay [6] the target is Cytochrome P450 1A2 (Homo sapiens) (UniProt P05177). Put plainly: Cytochrome P450 Family 1 Subfamily A Member 2 (CYP1A2) small molecule antagonists: luciferase reporter qHTS assay (AID 1671199). Further: nearly all actives have a fitted effect of over 50% in size. Further: potency means the concentration at half of the fitted maximal effect. Summed up:
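Luminescence from luciferin formed by CYP1A2 from a proluciferin substrate, read 20 min after detection reagent. Compound was pre-incubated 10 min with enzyme-substrate, and reaction started with NADPH regeneration solution for 1 h at room temperature; furafylline control.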

For assay [7], the target named is Voltage-gated inwardly rectifying potassium channel KCNH2 (Homo sapiens) (UniProt Q12809). The assay is described as follows: Human Ether-a-go-go-Related Gene (hERG) channel small molecule antagonists: fluorescence cell-based qHTS assay (AID 1671200).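 Further: hERG-expressing U2OS cells given a thallium stimulus after FluxOR II dye loading; series mostly up to about 77 µM; nearly all actives have a fitted effect of over 50% in size.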 Summed up: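 Thallium served as the potassium surrogate; its influx into dye-loaded U2OS cells carrying the channel was measured by fluorescence over 2 min.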

Assay [8] concerns the target Cytochrome P450 3A4 (Homo sapiens) (UniProt P08684). The assay is described as follows: Cytochrome P450 Family 3 Subfamily A Member 4 (CYP3A4) small molecule antagonists: luciferase reporter qHTS assay (AID 1671201). Further: nearly all actives have a fitted effect of over 50% in size. Further: potency means the concentration at half of the fitted maximal effect. Summed up:
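Relative luminescence units after 20 min with luciferin detection reagent served as read-out. Beforehand, CYP3A4 turned over a proluciferin substrate for 1 h at room temperature with NADPH regeneration, following 10 min compound preincubation.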

The target in assay [9] is Cytochrome P450 2D6 (Homo sapiens) (UniProt P10635). Put plainly: Cytochrome P450 Family 2 Subfamily D Member 6 (CYP2D6) small molecule antagonists: luciferase reporter qHTS assay (AID 1671196). Further: nearly all actives have a fitted effect of over 50% in size. Further: potency means the concentration at half of the fitted maximal effect. The procedure, abridged: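 CYP2D6 activity was followed as luminescence from its luciferin product after a 1 h NADPH-driven reaction at room temperature. Enzyme-substrate mix and compound were pre-incubated for 10 min, and the signal was read 20 min after adding detection reagent.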
Sequence of Cytochrome P450 2D6 (Homo sapiens) (P10635 whole entry, looked up): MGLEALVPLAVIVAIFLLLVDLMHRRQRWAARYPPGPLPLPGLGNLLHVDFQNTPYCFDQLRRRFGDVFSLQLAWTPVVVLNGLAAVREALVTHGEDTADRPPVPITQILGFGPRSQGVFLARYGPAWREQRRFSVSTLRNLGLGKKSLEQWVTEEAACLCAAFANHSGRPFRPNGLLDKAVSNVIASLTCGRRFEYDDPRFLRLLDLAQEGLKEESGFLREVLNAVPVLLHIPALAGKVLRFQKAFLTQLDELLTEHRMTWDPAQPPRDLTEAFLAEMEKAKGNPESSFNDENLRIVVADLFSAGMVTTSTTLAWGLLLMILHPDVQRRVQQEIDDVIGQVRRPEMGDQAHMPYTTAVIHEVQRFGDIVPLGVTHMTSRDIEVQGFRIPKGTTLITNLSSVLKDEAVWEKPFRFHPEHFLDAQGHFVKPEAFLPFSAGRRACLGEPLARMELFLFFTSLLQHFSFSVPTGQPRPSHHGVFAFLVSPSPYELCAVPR

Sequence of Cytochrome P450 3A4 (Homo sapiens) (P08684 whole entry, looked up): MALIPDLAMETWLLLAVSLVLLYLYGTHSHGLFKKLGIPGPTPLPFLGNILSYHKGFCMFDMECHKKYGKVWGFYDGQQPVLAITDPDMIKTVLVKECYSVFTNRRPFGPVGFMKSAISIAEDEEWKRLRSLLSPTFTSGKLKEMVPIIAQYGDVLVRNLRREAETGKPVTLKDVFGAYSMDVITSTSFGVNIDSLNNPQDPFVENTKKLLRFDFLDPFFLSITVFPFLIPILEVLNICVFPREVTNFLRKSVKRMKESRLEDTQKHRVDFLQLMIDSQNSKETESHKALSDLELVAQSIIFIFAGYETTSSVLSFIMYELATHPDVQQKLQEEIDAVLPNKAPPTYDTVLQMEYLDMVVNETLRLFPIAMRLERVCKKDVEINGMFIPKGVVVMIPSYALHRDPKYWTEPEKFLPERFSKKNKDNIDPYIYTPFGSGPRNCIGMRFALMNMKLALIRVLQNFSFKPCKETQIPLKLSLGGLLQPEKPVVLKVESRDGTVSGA
Sequence of Acetylcholinesterase (Homo sapiens) (P22303 whole entry, looked up): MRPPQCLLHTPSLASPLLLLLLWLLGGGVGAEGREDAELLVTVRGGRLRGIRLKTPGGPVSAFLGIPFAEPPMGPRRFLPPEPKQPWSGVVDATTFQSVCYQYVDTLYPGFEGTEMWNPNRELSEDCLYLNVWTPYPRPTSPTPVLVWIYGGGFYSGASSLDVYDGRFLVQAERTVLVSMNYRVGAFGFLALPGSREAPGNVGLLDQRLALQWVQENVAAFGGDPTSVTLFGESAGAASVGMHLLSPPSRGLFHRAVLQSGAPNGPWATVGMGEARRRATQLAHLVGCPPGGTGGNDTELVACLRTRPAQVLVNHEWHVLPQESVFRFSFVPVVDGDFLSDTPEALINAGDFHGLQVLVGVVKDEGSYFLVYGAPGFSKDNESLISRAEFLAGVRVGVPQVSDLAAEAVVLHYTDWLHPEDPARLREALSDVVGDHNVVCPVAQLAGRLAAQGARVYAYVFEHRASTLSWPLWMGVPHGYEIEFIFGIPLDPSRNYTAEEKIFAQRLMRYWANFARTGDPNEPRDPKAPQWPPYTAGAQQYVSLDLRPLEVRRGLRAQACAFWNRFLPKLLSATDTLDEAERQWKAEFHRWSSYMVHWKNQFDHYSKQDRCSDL
Sequence of Cytochrome P450 2C9 (Homo sapiens) (P11712 whole entry, looked up): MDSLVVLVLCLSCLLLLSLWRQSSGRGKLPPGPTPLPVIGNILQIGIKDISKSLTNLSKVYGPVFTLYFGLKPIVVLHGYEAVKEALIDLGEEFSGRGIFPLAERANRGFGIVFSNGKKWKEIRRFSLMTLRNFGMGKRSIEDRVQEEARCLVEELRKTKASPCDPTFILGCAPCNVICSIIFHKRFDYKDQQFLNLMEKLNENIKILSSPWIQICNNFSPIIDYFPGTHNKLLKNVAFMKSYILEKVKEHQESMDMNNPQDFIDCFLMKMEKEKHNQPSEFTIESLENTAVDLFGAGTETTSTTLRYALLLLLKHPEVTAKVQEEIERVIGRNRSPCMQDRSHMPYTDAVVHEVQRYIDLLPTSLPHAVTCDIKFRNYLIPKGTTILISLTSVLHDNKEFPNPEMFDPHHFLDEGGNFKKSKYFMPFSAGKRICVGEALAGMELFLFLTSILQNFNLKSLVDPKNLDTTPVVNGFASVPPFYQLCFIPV
Sequence of Voltage-gated inwardly rectifying potassium channel KCNH2 (Homo sapiens) (Q12809 whole entry, looked up): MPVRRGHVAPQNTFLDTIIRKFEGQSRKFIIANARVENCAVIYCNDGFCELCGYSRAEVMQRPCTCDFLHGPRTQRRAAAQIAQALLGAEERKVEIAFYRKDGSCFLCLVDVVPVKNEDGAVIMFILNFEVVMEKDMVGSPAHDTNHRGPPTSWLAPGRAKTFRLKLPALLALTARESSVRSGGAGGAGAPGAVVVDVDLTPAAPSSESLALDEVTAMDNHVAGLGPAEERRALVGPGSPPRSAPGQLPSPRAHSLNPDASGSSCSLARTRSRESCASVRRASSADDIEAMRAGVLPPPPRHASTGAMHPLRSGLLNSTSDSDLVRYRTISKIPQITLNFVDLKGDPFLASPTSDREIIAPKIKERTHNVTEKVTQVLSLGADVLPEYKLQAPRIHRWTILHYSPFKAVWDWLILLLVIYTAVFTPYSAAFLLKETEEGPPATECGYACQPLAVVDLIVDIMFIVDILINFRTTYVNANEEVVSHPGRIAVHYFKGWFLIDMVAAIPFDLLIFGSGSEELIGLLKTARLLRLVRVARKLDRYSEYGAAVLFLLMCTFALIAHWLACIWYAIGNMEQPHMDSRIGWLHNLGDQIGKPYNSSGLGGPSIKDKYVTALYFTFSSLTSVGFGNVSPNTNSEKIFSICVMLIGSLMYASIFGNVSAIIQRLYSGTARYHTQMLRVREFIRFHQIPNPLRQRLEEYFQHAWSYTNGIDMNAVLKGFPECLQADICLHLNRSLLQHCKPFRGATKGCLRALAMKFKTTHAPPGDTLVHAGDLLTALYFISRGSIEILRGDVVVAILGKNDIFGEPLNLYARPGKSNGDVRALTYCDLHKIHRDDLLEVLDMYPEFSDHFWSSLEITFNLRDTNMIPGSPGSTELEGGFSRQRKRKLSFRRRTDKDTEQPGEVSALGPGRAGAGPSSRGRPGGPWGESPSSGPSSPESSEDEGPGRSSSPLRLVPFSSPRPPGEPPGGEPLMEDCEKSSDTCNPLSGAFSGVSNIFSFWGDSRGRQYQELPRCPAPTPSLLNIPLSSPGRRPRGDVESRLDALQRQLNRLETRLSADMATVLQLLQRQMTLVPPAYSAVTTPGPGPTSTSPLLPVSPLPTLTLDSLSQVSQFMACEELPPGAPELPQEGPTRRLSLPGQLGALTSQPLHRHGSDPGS
Sequence of Cytochrome P450 1A2 (Homo sapiens) (P05177 whole entry, looked up): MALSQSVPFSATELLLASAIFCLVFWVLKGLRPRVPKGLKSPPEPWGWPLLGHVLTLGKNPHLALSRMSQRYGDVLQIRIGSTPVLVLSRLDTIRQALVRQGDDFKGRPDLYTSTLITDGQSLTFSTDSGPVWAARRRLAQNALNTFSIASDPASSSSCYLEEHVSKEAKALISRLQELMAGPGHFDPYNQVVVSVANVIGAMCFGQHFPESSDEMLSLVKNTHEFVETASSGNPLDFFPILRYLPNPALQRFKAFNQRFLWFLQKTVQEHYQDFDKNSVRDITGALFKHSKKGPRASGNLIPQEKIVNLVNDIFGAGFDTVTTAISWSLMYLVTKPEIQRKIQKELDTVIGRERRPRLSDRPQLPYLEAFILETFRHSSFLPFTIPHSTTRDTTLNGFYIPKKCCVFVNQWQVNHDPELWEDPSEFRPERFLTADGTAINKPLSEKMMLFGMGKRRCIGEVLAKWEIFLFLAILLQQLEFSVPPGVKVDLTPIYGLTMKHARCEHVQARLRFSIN
Sequence of Cytochrome P450 2C19 (Homo sapiens) (P33261 whole entry, looked up): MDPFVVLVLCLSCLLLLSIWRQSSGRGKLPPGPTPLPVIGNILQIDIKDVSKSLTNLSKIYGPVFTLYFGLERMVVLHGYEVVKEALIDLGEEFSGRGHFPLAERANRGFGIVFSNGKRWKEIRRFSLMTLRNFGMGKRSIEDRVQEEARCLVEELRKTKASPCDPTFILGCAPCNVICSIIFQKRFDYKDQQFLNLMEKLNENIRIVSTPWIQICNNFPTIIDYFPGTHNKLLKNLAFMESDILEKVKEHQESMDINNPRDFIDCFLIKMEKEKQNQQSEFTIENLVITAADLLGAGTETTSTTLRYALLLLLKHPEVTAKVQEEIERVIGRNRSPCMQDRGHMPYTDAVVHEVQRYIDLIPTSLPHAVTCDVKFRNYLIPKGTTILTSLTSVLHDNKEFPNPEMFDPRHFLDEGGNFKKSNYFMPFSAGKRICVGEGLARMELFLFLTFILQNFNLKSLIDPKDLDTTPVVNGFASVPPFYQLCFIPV

`N#CC(C#N)=C(C#N)C#N`: the Potency entry in assay [1], in assay [2], in assay [3] and in assay [7] was “inactive” in each case. Further, the Potency was 58.9 µM (active) in assay [4], 33.1 µM (active) in assay [5], 41.7 µM (active) in [6] and 20.9 µM (active) in assay [8].

For `O=C(O)C(F)(F)C(F)(F)C(F)(F)C(F)(F)C(F)(F)F`, the Potency entry in [1], in assay [2], in [3], in [9], in [6] and in [7] was “inactive” throughout. The Potency entry in [8] was “inactive”. Further, in [5], the Potency was 15.9 µM (active).

As to `O=C(CCl)CCl`, the Potency entry in assay [1], in [2], in assay [9], in assay [4], in assay [5] and in assay [6] was “inactive” throughout. The Potency result in assay [7] and in [8] was “inactive” throughout.

As to `COc1cc(C[C@@H](C)N)c(OC)cc1Br`, the Potency entry in assay [1], in assay [2], in assay [4], in [5], in assay [7] and in [8] was “inactive” throughout. Besides, the Potency in assay [9] was 11.6 µM (active); in assay [6] it was 36.5 µM (active).

Turning to `CCc1ccccc1N`, the Potency entry in assay [1], in assay [2], in assay [3] and in assay [7] was “inactive” throughout. The Potency in assay [4] was 89.4 µM (active).

Consider `CC(C)CCON=O`, for which the Potency entry in assay [1], in assay [2], in assay [3], in [4], in assay [5] and in [6] was “inactive” in each case. Further, the Potency entry in assay [7] and in assay [8] was “inactive” throughout.

For `O=C(O)c1cc(I)cc(I)c1I`, the Potency result in assay [1], in assay [2], in assay [3], in [7] and in assay [8] was “inactive” each time. Also, the Potency in assay [5] was 13.6 µM (active).

Regarding `COc1cc(CC#N)cc(OC)c1OC`, the Potency result in assay [1], in assay [2], in assay [3], in [4], in assay [5] and in [7] was “inactive” throughout. For the same compound, the Potency entry in assay [8] is “inactive”. Besides, the Potency in [6] was 24.5 µM (active).

For `COc1ccc(C(O)(c2cncnc2)C2CC2)cc1` (centres undefined), the Potency entry in assay [1], in assay [2], in assay [3] and in [7] was “inactive” throughout. Moreover, the Potency in [4] was 20 µM (active); in assay [5], 63.3 µM (active); in assay [8] it was 0.894 µM (active).

On to `CCC1(CCC(C)C)C(=O)NC(=O)NC1=O`, for which the Potency result in [1], in assay [2], in assay [3] and in [7] was “inactive” each time.

In the case of `Nc1cccc2ccccc12`, the Potency result in assay [1], in [2] and in assay [7] was “inactive” each time. In addition, the Potency is 31.9 µM (active) and 31.7 µM (active) in [9]; 16 µM (active) and 20 µM (active) in assay [4]; 35.8 µM (active) and 50.2 µM (active) in [5]; 10.1 µM (active) and 5.64 µM (active) in assay [6]; 35.6 µM (active) in assay [8].

`CCC[N+](CCC)(CCC)CCC`: the Potency entry in assay [1], in assay [2], in [3], in [5] and in assay [8] was “inactive” each time.

Consider `NCCc1cc(O)c(O)cc1O`, for which the Potency result in assay [1], in [2], in [3], in assay [6], in [7] and in assay [8] was “inactive” throughout. In addition, the Potency in [4] was 9.77 µM (active).

On to `COc1ccc2c(c1OC)C(=O)O[C@H]2[C@@H]1c2cc3c(cc2CCN1C)OCO3`, for which the Potency result in assay [1], in assay [2], in [3] and in assay [6] was “inactive” in each case. In addition, the Potency in [4] is 3.89 µM (active); in [5], 5.49 µM (active).

For the compound `CC(C)(C)N(NC(=O)c1ccc(Cl)cc1)C(=O)c1ccccc1`, the Potency entry in assay [1], in [2], in assay [9] and in [7] was “inactive” throughout. Besides, the Potency in [4] was 4.45 µM (active); in [5] it was 11.2 µM (active); in assay [6], 39.7 µM (active); in [8] it was 7.92 µM (active).

In the case of `CN(C)N`, the Potency entry in assay [1], in [2], in assay [3], in assay [9], in assay [5] and in assay [7] was “inactive” each time. Also, the Potency entry in [8] is “inactive”. Moreover, the Potency in [6] was 35.6 µM (active).

For the compound `CC(C)(C)c1ccc(CCOc2ncnc3ccccc23)cc1`, the Potency entry in assay [1], in [2], in [4], in assay [5], in assay [6] and in [7] was “inactive” throughout. Moreover, the Potency entry in [8] was “inactive”. Also, the Potency in assay [9] was 71 µM (active).

`CCOP(=S)(OCC)Oc1ccc(S(C)=O)cc1` (centres undefined): the Potency result in [1], in assay [3], in assay [9] and in assay [7] was “inactive” in each case. The Potency in [4] was 0.113 µM (active); in assay [5], 0.252 µM (active); in assay [6], 3.99 µM (active).

With `CCOC(=O)NC(O)C(Cl)(Cl)Cl` (centres undefined), the Potency result in assay [1], in assay [2], in assay [9], in assay [5], in [6] and in [7] was “inactive” in each case. Moreover, the Potency result in [8] is “inactive”.

In the case of `CCCCNC(=O)OCC#CI`, the Potency entry in [1], in [3] and in assay [7] was “inactive” in each case. Further, the Potency is 31.6 µM (active) and 35.6 µM (active) in assay [9]; 2.81 µM (active) and 2.52 µM (active) in [4]; 5 µM (active) and 5.03 µM (active) in [5]; 3.54 µM (active) and 5.64 µM (active) in assay [6]; 3.54 µM (active) and 5.64 µM (active) in assay [8].

As for `Cc1nc2ccccc2c(=O)n1-c1ccccc1Cl`, the Potency result in assay [1], in assay [2], in assay [6], in assay [7] and in assay [8] was “inactive” throughout. The Potency in assay [4] was 2.77 µM (active); in [5], 39.1 µM (active).

For the origin of these results see PubChem BioAssay (Tox21).
